Sampled rows, rich in hits. Any-hit rate of the full collection: about 2.4%.
FEN1 inh: blocks human flap endonuclease 1. 390,000 compounds, 0.35% hits. Potency, µM (titrated, usually from 114 µM), actives largely listed as inhibitors. Recombinant FEN1 flap cleavage, fluorescence, 15 min; also: nearly all actives have a fitted effect of over 65% in size
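Potency values derive from four-parameter Hill fits of normalized qHTS data. The reaction used 10 nM FEN1 preincubated 15 min at room temperature with compound, then 50 nM DNA substrate, read at 0 and 15 min.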
POLB inh: inhibitors of human DNA polymerase beta; Pol beta primer extension/strand displacement, fluorescence kinetic; 340,000 compounds, 1.3% hits; P06746; Potency, µM (titrated, usually from 114 µM), hits mostly inhibitors
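Homogeneous kinetic assay of primer extension and strand displacement by 10 nM Pol beta, preincubated 15 min at room temperature with compound before 50 nM substrate (final) was added. Read at 0 and 10 min; four-parameter Hill fit.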
POLH inh: inhibitors of human DNA polymerase eta | Q9Y253 | recombinant Pol eta, fluorescent DNA replication assay | Potency, µM (series often up to 114 µM), hits mostly inhibitors | 390,000 compounds, 1.2% hits | AID 588591
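Fluorescent replication assay: 50 nM final substrate added after a 15 min room-temperature compound preincubation with 10 nM enzyme. Signal taken at 0 min and again at 10 min.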
Pol iota inh: blocks human DNA polymerase iota activity | Potency, µM (series often up to 115 µM), actives largely listed as inhibitors | Pol iota fluorescent replication assay, 10 min | 390,000 compounds, 1% hits | Q9UNA4
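Pol iota at 10 nM preincubated 15 min with compounds at room temperature; reaction started with fluorescent substrate, 50 nM final. Fluorescence read kinetically at 0 and 10 min; buffer-only wells as negative control.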
POLK inh: inhibitors of human DNA polymerase kappa | Q9UBT6 | purified Pol kappa, fluorescent DNA synthesis assay, 10 min | Potency, µM (doses to about 107 µM), hits mostly inhibitors | 400,000 compounds, 0.53% hits
Target sequence (Q9UBT6 whole entry, looked up): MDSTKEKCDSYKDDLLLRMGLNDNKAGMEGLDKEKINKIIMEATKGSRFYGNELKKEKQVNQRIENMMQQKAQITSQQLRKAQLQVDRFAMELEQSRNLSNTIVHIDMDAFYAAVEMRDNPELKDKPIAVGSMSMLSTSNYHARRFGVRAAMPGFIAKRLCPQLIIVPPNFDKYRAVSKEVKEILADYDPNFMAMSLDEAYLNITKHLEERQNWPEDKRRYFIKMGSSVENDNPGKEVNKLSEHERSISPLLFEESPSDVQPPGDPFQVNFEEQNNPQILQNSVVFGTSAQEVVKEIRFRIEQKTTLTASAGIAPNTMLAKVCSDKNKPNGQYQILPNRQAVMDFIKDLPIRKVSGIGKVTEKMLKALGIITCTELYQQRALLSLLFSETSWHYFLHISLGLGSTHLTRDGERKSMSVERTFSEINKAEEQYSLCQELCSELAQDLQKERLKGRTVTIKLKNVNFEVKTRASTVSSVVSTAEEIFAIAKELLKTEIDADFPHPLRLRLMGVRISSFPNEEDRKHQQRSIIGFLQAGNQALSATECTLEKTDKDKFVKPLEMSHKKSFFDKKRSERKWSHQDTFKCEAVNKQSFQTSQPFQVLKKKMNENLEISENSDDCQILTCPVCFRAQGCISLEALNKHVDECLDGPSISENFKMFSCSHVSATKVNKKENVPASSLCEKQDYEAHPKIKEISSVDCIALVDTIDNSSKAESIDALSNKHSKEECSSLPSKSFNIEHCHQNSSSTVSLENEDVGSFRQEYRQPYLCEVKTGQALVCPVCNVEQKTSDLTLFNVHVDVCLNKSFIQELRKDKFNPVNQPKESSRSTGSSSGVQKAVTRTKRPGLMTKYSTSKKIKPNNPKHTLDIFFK
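Pol kappa 10 nM + cpd, 15 min RT; start w/ substrate 50 nM final; fluorescence kinetic read, 0 and 10 min. Neg ctrl: buffer, no enzyme.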
WRN helicase inh: WRN helicase (human) inhibition. WRN helicase unwinding, fluorescent forked duplex, kinetic. Potency, µM (series often up to 114 µM), most hits filed as inhibitors. 360,000 compounds, 0.46% hits. AID 651768; also: nearly all actives have a fitted effect of over 55% in size
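Screening of the MLSMR collection measured strand separation of a quenched forked DNA duplex (100 nM) by 20 nM WRN with 2 mM ATP, all final. Compounds were preincubated with enzyme 15 min at room temperature.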
TbPGK inh: blocks T. brucei phosphoglycerate kinase. shares compounds with POLK inh. TbPGK coupled GAPDH assay, Kinase-Glo luminescence. Potency, µM (top dose mostly 57.5 µM), most hits filed as inhibitors. 500 compounds, 79% hits; also: nearly all actives have a fitted effect of over 65% in size
POLI cherry-pick: Human Pol iota inhibitor confirmatory assay; shares compounds with POLK inh; Pol iota primer extension, TAMRA/BHQ fluorescence; Potency, µM, actives largely listed as inhibitors; 1,500 compounds, 77% hits; AID 720496
Hits are given with their value; – = inactive; ? = inconclusive; · = no result given; [ ] = another dose, or the depositor's remark. Calls follow the shape of the dose curve; as a rule, active = well fitted curve in the direction sought with a large enough effect; inconclusive = small, poorly fitted or top-dose-only effect, or another doubt; inactive = no such curve, though single readings can be large; an effect the other way counts as inactive or inconclusive.

SMILES	FEN1 inh	POLB inh	POLH inh	Pol iota inh	POLK inh	WRN helicase inh	TbPGK inh	others
O=C(NCc1nc2ccccc2[nH]1)c1ccc(S(=O)(=O)N2CCOCC2)cc1	–	–	–	–	–	–	–
Cc1ccc(/C=N/N2CCCCC2)o1	–	–	–	–	–	–	–
O=C(Nc1cccc(-c2nc3ccccc3s2)c1)c1cc(=O)c2ccccc2o1	–	?	?	–	–	–[11.6 µM]	·	POLI cherry-pick=?
O=CC(O)C1OC(=O)C(O)C1O (stereo unspecified)	–	·	7.9µM	45µM	50µM	–	3.3µM
N=C1C(c2nc(-c3cccc([N+](=O)[O-])c3)cs2)=C(O)CN1NC(=O)c1ccco1	–	–	50µM	50µM	?	?	·	POLI cherry-pick=?
Cc1occc1C(=O)O/N=C(\N)c1ccccc1	–	–	–	–	–	–	18µM
CSc1nc(N)c2ncn([C@@H]3O[C@H](COP(=O)(O)OP(=O)(O)OP(=O)(O)O)[C@H](O)[C@H]3O)c2n1	·	–	–	–	·	·	·
CSCC[C@H](NC(=O)[C@H](CO)NC(=O)[C@H](Cc1ccc(O)cc1)NC(=O)[C@@H](N)CO)C(=O)N[C@@H](CCC(=O)O)C(=O)N[C@@H](Cc1cnc[nH]1)C(=O)N[C@@H](Cc1ccccc1)C(=O)N[C@@H](CCCNC(=N)N)C(=O)N[C@@H](Cc1c[nH]c2ccccc12)C(=O)NCC(=O)N[C@@H](CCCCN)C(=O)N1CCC[C@H]1C(=O)N[C@H](C(=O)NCC(=O)N[C@@H](CCCCN)C(=O)N[C@@H](CCCCN)C(=O)N[C@@H](CCCNC(=N)N)C(=O)N[C@@H](CCCNC(=N)N)C(=O)N1CCC[C@H]1C(=O)N[C@H](C(=O)N[C@@H](CCCCN)C(=O)N[C@H](C(=O)N[C@@H](Cc1ccc(O)cc1)C(=O)N1CCC[C@H]1C(=O)O)C(C)C)C(C)C)C(C)C	·	·	·	·	–[12 µM]	·	·
COc1ccccc1N1CCN(C(=O)Cn2ncc3ccsc3c2=O)CC1	–	–	–	–	–	·	·
O=C(N/N=C/C=C\c1ccccc1[N+](=O)[O-])c1cc(-c2ccc3ccccc3c2)n[nH]1	–	18µM	?	?	–	–	·	POLI cherry-pick=38
Cc1ccc(S(=O)(=O)N2CCC(C(=O)OC3CCOC3=O)CC2)cc1C (stereo unspecified)	–	·	–	–	–	–	·
CC(C(=O)Nc1ccc(C(=O)O)c(O)c1)N1C(=O)/C(=C\c2ccco2)SC1=S (stereo unspecified)	–	?	3.2µM	?	–	40µM	23µM
COc1ccc(/C=N/Nc2nc(C)cc(-c3ccccc3)n2)c(OC)c1	–	–	–	–	–	–	·
COc1ccc(Cn2nnnc2CN(Cc2cc3cc(C)ccc3[nH]c2=O)C2CCCC2)cc1	–	–	–	–	–	–	·
COC(=O)c1ccc2c(c1)N(CC(=O)Nc1ccc(C)cc1Cl)C(=O)c1ccccc1S2	–	?	–	–	–	·	·
CC(=O)c1cc2c(cc1NC(=O)c1cnn(-c3ccc(C)cc3)c1-n1cccc1)OCO2	–	–	–	–	–	·	·
CC(=O)N1CC(O)CC1C(=O)O (stereo unspecified)	·	·	·	·	–[19.4 µM]	·	·
COc1ccc(-c2nc3sc(CCNC(=O)C(=O)Nc4cccc(NC(C)=O)c4)c(C)n3n2)cc1	–	13µM	?	–	–	·	·	POLI cherry-pick=?
Cn1c2ccccc2c(=O)c2cc(C#Cc3cccc(N)c3)ccc21	–	·	–	–	–	–	·
CCCN1CNc2c(c(=O)[nH]c(=S)n2CCc2cc(C)cc(C)c2)C1	–	·	·	–	–	·	·
CN(C)c1ccc(CN(CC2CCCO2)C(=O)COc2ccc(Cl)cc2)cc1 (stereo unspecified)	–	–	–	–	–	·	·
CCOc1ccc(-c2ccc(SC)nn2)cc1	–	–	–	–	–	–	8.2µM
CC1=C(C(N)=O)C(c2ccc(C)cc2)n2nc(SCc3ccccc3)nc2N1 (stereo unspecified)	–	–	–	–	–	·	·
CCn1c(C)cc(C(=O)COC(=O)c2ccccc2[N+](=O)[O-])c1C	–	·	–	–	–	–	15µM
O=C1/C(=C\c2ccc(O)cc2)SC(=S)N1c1cccnc1	?	?	?	?	–	–[11.6 µM]	·	POLI cherry-pick=?
SMILES	FEN1 inh	POLB inh	POLH inh	Pol iota inh	POLK inh	WRN helicase inh	TbPGK inh	others
COc1ccccc1CC(=O)NO	–	·	·	–	–	·	·
COc1cccc(CNCCSc2nnnn2C)c1OCc1ccc(Cl)cc1Cl	–	–	–	–	–	·	–
c1ccc2c(c1)SCc1c-2[nH]c2ccccc12	·	·	·	·	–	·	·
CC1=C[C@@H](O)CC(C)(C)[C@@H]1/C=C/C(C)=C/C=C/C(C)=C/C=C/C=C(C)/C=C/C=C(C)/C=C/C1=C(C)C[C@H](O)CC1(C)C	·	·	·	·	–[19.4 µM]	·	·
O=C(CN1C(=O)/C(=C2\SC(=S)N(CCS(=O)(=O)O)C2=O)c2ccccc21)Nc1cccc(Br)c1	?	?	?	?	?	89µM	15µM
O=C(Cn1cnc2c(cnn2-c2ccc(F)cc2)c1=O)NCc1ccco1	–	–	–	–	–	–	·
CNc1ccc(C(=O)Oc2cc(O/N=[N+](\[O-])N(C)C)c([N+](=O)[O-])cc2[N+](=O)[O-])cc1	–	·	·	–	–	·	·
CCOC(=O)c1c(N)sc2c1CCN(Cc1ccccc1)C2	–	·	·	–	–	·	·
COc1ccc(Br)cc1CNC(=O)Cn1nc(C)n2c(cc3cc(F)ccc32)c1=O	–	–	–	–	–	·	·
O=C(CCN1C(=O)/C(=C/c2ccc(Cl)cc2)SC1=S)Nc1ccc(C(=O)O)cc1	–	–	–	–	–	–	·
CC(C)C(C(=O)O)N1C(=O)/C(=C/C=C/c2ccco2)SC1=S (stereo unspecified)	18µM	1.6µM	0.79µM	1.1µM	3.2µM	3.5µM	2.6µM
Cc1ccc(Cl)cc1NC(=O)Nc1cn(CC(C)C)c(=O)c2ccccc12	–	–	22µM	?	–	·	–
COc1cc(NC(=O)COC(=O)CCc2nc3ccccc3c(=O)[nH]2)cc(OC)c1	–	·	–	–	–	–	·
Cc1sc2ccccc2[n+]1C	–	·	·	–	–	·	·
CNCc1ccccc1Sc1ccc(O)c(O)c1	?	?	–	28µM	79µM	?	·	POLI cherry-pick=75
COc1ccc(/C=N\NC(=O)c2c(C)nc3ccc(Br)cn23)cc1	–	?	?	?	–	–	·	POLI cherry-pick=?
O=Cc1ccccc1OCCOc1ccccc1C=O	–	–	–	–	–	–	·
CC(=O)Nc1ccc(S(=O)(=O)N2CCC(N3CCN(Cc4ccc(C)cc4)C(=O)C3=O)CC2)cc1	–	45µM	?	79µM	–	·	·	POLI cherry-pick=?
O=C(Cn1nc(C(F)(F)F)c2c1CCCC2)Nc1ccc(Br)cc1	–	–	–	–	–	·	·
CSc1ccc(/C=C/c2nc3ccccc3n2S(=O)(=O)c2ccc(F)c(C)c2)cc1	–	–	–	–	–	·	10µM
Cc1[nH]cnc1C(=O)N/N=C/c1c(Cl)cccc1Cl	–	–	–	–	–	–	12µM
Cc1cc(C)c(NC(=O)Cn2nnc(S(=O)(=O)c3ccc(C)c(C)c3)c2N)c(C)c1	?	10µM	–	79µM	?	·	·	POLI cherry-pick=?
COc1ccc(-n2nnc3c(=O)n(CC(=O)Nc4ccc5c(c4)OCCO5)cnc32)cc1OC	–	?	25µM	–	–	–[11.6 µM]	·	POLI cherry-pick=67
CCOc1cc(N2CCOCC2)c(OCC)cc1NC(=O)c1cc(-c2ccco2)nc2ccccc12	–	?	79µM	?	–	–	·	POLI cherry-pick=?

Assay outcomes: PubChem, National Center for Advancing Translational Sciences (NCATS)
